Records with an inconclusive call do not appear. Calls of active or inactive are those of the source. The call rests on the fitted dose curve; in most records, active means well fitted curve in the direction sought with a large enough effect; inconclusive means small, poorly fitted or top-dose-only effect, or another doubt; inactive means no such curve, though single readings can be large or run the other way.
What follows are compounds tested against Protein phosphatase 1D (Homo sapiens) (UniProt O15297) (assay: Rhodamine-PBP qHTS Assay for Modulators of WT P53-Induced Phosphatase 1 (WIP1) (AID 1347425)). Settings: recombinant WIP1, Rhodamine-PBP phosphate fluorescence, real-time; series mostly up to 57.5 µM.
Sequence of Protein phosphatase 1D (Homo sapiens) (O15297 whole entry, looked up): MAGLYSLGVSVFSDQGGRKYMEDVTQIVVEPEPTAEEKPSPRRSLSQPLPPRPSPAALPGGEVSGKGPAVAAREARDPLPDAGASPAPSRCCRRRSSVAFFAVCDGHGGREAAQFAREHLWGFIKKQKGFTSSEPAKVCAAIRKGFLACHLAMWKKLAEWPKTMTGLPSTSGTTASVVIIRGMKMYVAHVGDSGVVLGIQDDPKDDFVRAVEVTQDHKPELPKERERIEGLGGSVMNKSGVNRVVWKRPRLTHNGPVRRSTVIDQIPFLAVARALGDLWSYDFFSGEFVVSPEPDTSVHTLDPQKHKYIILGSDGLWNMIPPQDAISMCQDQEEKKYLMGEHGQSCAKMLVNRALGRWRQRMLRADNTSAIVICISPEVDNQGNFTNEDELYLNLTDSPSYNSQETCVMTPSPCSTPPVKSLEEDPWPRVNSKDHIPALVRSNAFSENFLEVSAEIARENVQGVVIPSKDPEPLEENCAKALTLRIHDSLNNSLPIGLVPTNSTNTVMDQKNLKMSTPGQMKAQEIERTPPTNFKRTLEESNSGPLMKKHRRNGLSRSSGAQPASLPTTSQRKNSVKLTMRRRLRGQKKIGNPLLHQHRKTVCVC
Description: Assay Provider (PI): Nathan Coussens Ph.D.
National Center for Advancing Translational Sciences (NCATS), Rockville, MD
National Institute of Health (NIH), Bethesda, Maryland
WT P53-Induced Phosphatase 1 (WIP1) is a member of the magnesium-dependent serine/threonine protein phosphatase (PPM) family and is induced by P53 in response to DNA damage. In several human cancers, the WIP1 protein is overexpressed, which is generally associated with a worse prognosis. Although WIP1 is an attractive therapeutic target, no potent, selective, and bioactive small-molecule modulator with favorable pharmacokinetics has been reported. Phosphatase enzymes are among the most challenging targets for small molecules because of the difficulty of achieving both modulator selectivity and bioavailability. Another major obstacle has been the availability of robust and physiologically relevant phosphatase assays that are suitable for high-throughput screening.
Here, we describe two orthogonal biochemical WIP1 activity assays that utilize phosphopeptides from native WIP1 substrates. We optimized a RapidFire MS assay to quantify the enzymatically dephosphorylated peptide reaction product in a 384-well format. Additionally, a redshifted Rhodamine-PBP fluorescence assay was optimized in a 1,536-well format to enable real-time WIP1 activity measurements through the detection of the orthogonal reaction product, Pi. We validated these two optimized assays by quantitative high-throughput screening against the National Center for Advancing Translational Sciences (NCATS) Pharmaceutical Collection and used secondary assays to confirm and evaluate inhibitors identified in the primary screen.
SEQUENCE No. (e.g., 1, 2, 3, etc.); […] (e.g., Cells, Incubation, Reagent, etc.); VALUE; DESCRIPTION
1; Reagent; 3 uL; WIP1 (6.7 nM), Rh-PBP (13.3 uM), columns 1-48
3; Library Compounds; 23 nL; NCATS Pharmaceutical Collection, column 5-48
4; Control Compounds; DMSO in column 2, GSK2830371 (57.5 uM, final) in 3-fold serial dilutions in column 3, GSK2830371 (1.15 uM, final) in column 4
5; Time; 1 hr; incubation
6; Detection; fluorescence (f0); ViewLux, excitation filter = 525 nm, emission filter = 598 nm
7; Reagent; 1 uL; VEPP-pS-QETFS (40 uM), columns 2-48
8; Detection; fluorescence (f1); ViewLux, excitation filter = 525 nm, emission filter = 598 nm
NOTES (numbers refer to sequence above)
1 & 2; Black medium binding Greiner 1536-well plates (# 789176-F); assay buffer: 50 mM Tris-HCl pH 7.5, 30 mM MgCl2, 1mM TCEP, 0.1 mM EGTA, 75 ug/mL BSA; dispensed with a BioRaptr liquid handler (Beckman Coulter).
3 & 4; Kalypsys pintool (equipped with 1536 pinhead, Wako USA) transfer. Tip wash sequence: DMSO, methanol, 3 sec vacuum dry.
5; Room temperature incubation.
7; VEPPL-pS-QETFS in assay buffer dispensed with a BioRaptr; final reaction conditions: 5 nM WIP1, 10 uM VEPPL-pS-QETFS, 10 uM Rh-PBP, 50 mM Tris-HCl pH 7.5, 30 mM MgCl2, 1 mM TCEP, 0.1 mM EGTA, 75 ug/mL BSA.
8; Measurement taken at 1 min intervals for 11 min. Delta readout = f1 - f0.
`CC(C)(C)C(=O)C(Oc1ccc(Cl)cc1)n1ccnc1` (stereo not given) was tested, and the outcome was “inactive”. With `CC1(C)[C@@H]2CC[C@@]1(C)C(=O)C2` the outcome was “inactive”. For `CC[N+](CC)(CC)CCOc1ccc(/C=C/c2ccccc2)cc1`, the outcome was “inactive”. With `Cc1cccc(Nc2cc(Cl)nc(SCC(=O)O)n2)c1C` the outcome was “inactive”. For `COC(=O)C1=C(C)NC(C)=C(C(=O)OC)C1c1ccccc1[N+](=O)[O-]`, the outcome was “inactive”. `CNCCC(Oc1ccc(C(F)(F)F)cc1)c1ccccc1` (stereo not given) was tested, and the outcome was “inactive”. `CS(=O)(=O)c1ccc([C@@H](O)[C@@H](CF)NC(=O)C(Cl)Cl)cc1` was tested, and the outcome was “inactive”. For `CCOc1nc2cccc(C(=O)O)c2n1Cc1ccc(-c2ccccc2-c2nn[nH]n2)cc1`, the outcome was “inactive”. `CC(=O)NC(Cc1ccccc1)C(=O)O` (stereo not given) was tested, and the outcome was “inactive”. `CCN(CC)CCCC(C)Nc1c2ccc(Cl)cc2nc2ccc(OC)cc12` (stereo not given) was tested, and the outcome was “inactive”. `CCN(CC)CCSC(=O)C(c1ccccc1)c1ccccc1` was tested, and the outcome was “inactive”. `N[C@H](C(=O)O)c1ccc(O)cc1` was tested, and the outcome was “inactive”. For `CN(C)CC[C@@H](c1ccc(Cl)cc1)c1ccccn1`, the outcome was “inactive”. With `O=c1cc[nH]c(=S)[nH]1` the outcome was “inactive”. In the case of `Cc1c(O)cccc1C(=O)N[C@@H](CSc1ccccc1)[C@H](O)CN1C[C@H]2CCCC[C@H]2C[C@H]1C(=O)NC(C)(C)C`, the outcome is reported as “inactive”. In the case of `CC[C@H]1CN2CCc3cc(OC)c(OC)cc3[C@@H]2C[C@@H]1C[C@H]1NCCc2cc(OC)c(OC)cc21`, the outcome is reported as “inactive”. For `CCN(CC)C(=O)Nc1ccc(OCC(O)CNC(C)(C)C)c(C(C)=O)c1` (stereo not given), the outcome was “inactive”. `CCN(CC)C(C)CN1c2ccccc2Sc2ccccc21` (stereo not given) was tested, and the outcome was “inactive”. In the case of `C/C(=C(\CCOP(=O)(O)O)SC(=O)c1ccccc1)N(C=O)Cc1cnc(C)nc1N`, the activity change, negative = inhibition is reported as -15.2% [at 4.81 µM] (inactive). With `CSc1ccc2c(c1)N(CCC1CCCCN1C)c1ccccc1S2` (stereo not given) the outcome was “inactive”. In the case of `C=Cc1c(C)c2cc3[nH]c(cc4nc(cc5nc(cc1[nH]2)C(C)=C5CCC(=O)O)C(CCC(=O)O)=C4C)c(C)c3C=C`, the outcome is reported as “inactive”. `CC1(C)OC(=O)NC1=O` was tested, and the outcome was “inactive”. For `CN1CCC[C@@H]1Cc1c[nH]c2ccc(CCS(=O)(=O)c3ccccc3)cc12`, the outcome was “inactive”. For `CN1[C@@H]2CC(OC(=O)[C@H](CO)c3ccccc3)C[C@H]1[C@@H]1O[C@@H]12` (stereo not given in full), the outcome was “inactive”. With `Cc1cc(O)cc2c1O[C@](C)(CCC[C@H](C)CCC[C@H](C)CCCC(C)C)CC2` the outcome was “inactive”. `CCOC(=O)c1ccc(O)cc1` was tested, and the outcome was “inactive”. With `CC(O)CN(CCN(CC(C)O)CC(C)O)CC(C)O` (stereo not given) the outcome was “inactive”. In the case of `CC/C=C(\C(=O)N[C@@H]1C(=O)N2C(C(=O)OCOC(=O)C(C)(C)C)=C(COC(N)=O)CS[C@H]12)c1csc(N)n1`, the outcome is reported as “inactive”. In the case of `CC1=C(CC(=O)O)c2cc(F)ccc2/C1=C\c1ccc(S(C)(=O)=O)cc1`, the outcome is reported as “inactive”. For `CCCCOc1cc(C(=O)OCCN(CC)CC)ccc1N`, the outcome was “inactive”. In the case of `O=c1[nH]c(=O)c2[nH]c(=O)[nH]c2[nH]1`, the activity change, negative = inhibition is reported as 10.4% [at 11.5 µM] (inactive). With `CCOc1ccc2ccccc2c1C(=O)N[C@@H]1C(=O)N2[C@@H]1SC(C)(C)[C@@H]2C(=O)O` the outcome was “inactive”. With `NS(=O)(=O)c1cc2c(cc1C(F)(F)F)NC(Cc1ccccc1)NS2(=O)=O` (stereo not given) the outcome was “inactive”. For `O=C(O)[C@H](O)c1ccccc1`, the outcome was “inactive”. For `CN(C)CCCN1c2ccccc2CCc2ccccc21`, the outcome was “inactive”. In the case of `CC(=O)CCC(=O)O`, the outcome is reported as “inactive”. In the case of `CC(CN(C)C)CN1c2ccccc2CCc2ccccc21` (stereo not given), the outcome is reported as “inactive”. In the case of `CCCCN(CCCC)CCCOC(=O)c1ccc(N)cc1`, the outcome is reported as “inactive”. For `O=C(CCCN1CCN(c2ccccn2)CC1)c1ccc(F)cc1`, the outcome was “inactive”. For `CC(=O)Nc1ccc(/C=N/NC(N)=S)cc1`, the outcome was “inactive”.

— PubChem BioAssay (NCATS)
